Reference: the supplement of paper PMC10849652
The full data set covers some 8,800 targets. This sample favours those with a hit. About 0.5% of all pairs of compound and target were hits.

Assays:
Test in all cases: log2 fold change, soluble protein after heating vs DMSO (PISA); higher = thermal stabilisation; K562 lysate, 10 uM; active = over 0.2 and 3.5 SD of the protein, either way, in both replicates (recomputed)
[1] = compound: C1=CC=C(C=C1)[C@H](COC2=CC3=C(C=C2)NC(=O)N3)NC(=O)C4=CC=CN(C4=O)CC5=CC(=C(C=C5)F)F
Outline: (§1)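 Values give the log-two fold change in thermal stability against solvent controls, from duplicates. Crude K562 extract at 1 mg/mL protein, made by dounce homogenisation in PBS pH 7.4 with 1 mM MgCl2, was treated with 10 μM compound for 30 min. After 3 min heating across 48°C-58°C, aliquots were pooled, adjusted to 0.5% NP-40 at 4°C and centrifuged at 21,000xg for 90 min. The supernatant was measured by TMTpro 16plex LC-MS/MS with channel sums equalised.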

[2] = compound: CC1=C(SC2=C1C(=N[C@H](C3=NN=C(N32)C)CC(=O)N)C4=CC=C(C=C4)Cl)C
Outline: as §1

[3] = compound: CC1=C2C(=CC=C1)N=C(N(C2=O)C3=CC=CC=C3C)CN4C=NC5=C(N=CN=C54)N
Outline: as §1

[4] = compound: Cc1sc2c(c1C)C(c1ccc(Cl)cc1)=N[C@@H](CC(=O)OC(C)(C)C)c1nnc(C)n1-2
Outline: as §1

[5] = compound: c1ccc([C@@H]2C[C@H]2NC2CCNCC2)cc1
Outline: as §1

Measured: log2 fold change

USP3 (UniProt Q9Y6I4)
Sequence of UniProt Q9Y6I4 (Q9Y6I4 whole entry, looked up): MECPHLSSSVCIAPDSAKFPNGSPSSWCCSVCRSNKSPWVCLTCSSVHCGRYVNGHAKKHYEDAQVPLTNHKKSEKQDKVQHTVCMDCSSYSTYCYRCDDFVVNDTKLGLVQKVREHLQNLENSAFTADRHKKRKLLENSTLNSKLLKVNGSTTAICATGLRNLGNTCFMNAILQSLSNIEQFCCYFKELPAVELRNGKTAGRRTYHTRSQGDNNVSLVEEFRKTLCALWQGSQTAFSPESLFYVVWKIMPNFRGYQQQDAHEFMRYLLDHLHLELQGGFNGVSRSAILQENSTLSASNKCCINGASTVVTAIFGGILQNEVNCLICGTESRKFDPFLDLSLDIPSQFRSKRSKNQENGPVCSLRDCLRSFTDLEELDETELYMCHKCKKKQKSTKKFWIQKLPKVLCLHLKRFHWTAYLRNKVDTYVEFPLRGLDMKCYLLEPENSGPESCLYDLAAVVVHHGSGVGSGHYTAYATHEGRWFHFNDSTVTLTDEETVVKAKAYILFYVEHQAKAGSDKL
inactive: [1] 0.026 | [2] 0.006 | [3] -0.056 | [4] -0.044 | [5] 0.073

ZNF644 (UniProt Q9H582)
Sequence of UniProt Q9H582 (Q9H582 whole entry, looked up): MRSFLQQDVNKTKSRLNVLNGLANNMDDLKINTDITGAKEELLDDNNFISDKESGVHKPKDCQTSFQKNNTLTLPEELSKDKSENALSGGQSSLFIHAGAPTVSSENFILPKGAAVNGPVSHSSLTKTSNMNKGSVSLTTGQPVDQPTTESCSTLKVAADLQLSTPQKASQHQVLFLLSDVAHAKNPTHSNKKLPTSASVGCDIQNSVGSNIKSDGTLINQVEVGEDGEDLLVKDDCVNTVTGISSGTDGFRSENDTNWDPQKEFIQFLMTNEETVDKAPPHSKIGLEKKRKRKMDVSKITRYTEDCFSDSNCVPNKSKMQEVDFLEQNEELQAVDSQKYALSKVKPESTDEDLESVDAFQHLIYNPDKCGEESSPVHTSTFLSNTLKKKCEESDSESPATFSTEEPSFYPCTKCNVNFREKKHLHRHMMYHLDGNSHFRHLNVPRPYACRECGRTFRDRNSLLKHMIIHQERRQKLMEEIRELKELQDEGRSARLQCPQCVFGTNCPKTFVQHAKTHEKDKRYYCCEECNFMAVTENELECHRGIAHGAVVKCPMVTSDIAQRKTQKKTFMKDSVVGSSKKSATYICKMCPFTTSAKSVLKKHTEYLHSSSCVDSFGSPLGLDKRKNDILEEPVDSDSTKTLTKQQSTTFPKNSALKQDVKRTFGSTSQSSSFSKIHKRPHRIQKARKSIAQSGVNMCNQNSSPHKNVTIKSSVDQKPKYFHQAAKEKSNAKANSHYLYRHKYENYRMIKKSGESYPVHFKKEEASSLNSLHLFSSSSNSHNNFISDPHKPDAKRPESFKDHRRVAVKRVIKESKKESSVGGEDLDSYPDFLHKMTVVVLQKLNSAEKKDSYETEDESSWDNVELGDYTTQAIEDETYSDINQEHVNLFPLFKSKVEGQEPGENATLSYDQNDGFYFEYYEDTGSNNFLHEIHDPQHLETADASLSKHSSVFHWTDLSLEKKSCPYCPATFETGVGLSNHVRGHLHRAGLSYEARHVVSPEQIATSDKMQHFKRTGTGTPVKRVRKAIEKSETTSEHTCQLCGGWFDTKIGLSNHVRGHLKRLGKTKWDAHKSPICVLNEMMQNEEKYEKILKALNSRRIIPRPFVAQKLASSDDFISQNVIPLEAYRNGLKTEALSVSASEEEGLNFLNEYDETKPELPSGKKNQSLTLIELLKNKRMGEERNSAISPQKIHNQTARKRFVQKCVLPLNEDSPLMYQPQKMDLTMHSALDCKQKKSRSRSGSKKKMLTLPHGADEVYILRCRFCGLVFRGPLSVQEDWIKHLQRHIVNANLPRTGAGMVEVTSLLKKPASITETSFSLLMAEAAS
inactive: [1] 0 | [2] 0.003 | [3] -0.098 | [4] -0.009 | [5] 0.01

UTRN isoform 2 (UniProt P46939)
inactive: [1] 0.026 | [2] 0.037 | [5] 0.062
